Measurements published in PubChem BioAssay (NCI).
About 83,000 compounds went through this panel and 20% of them were active in at least one assay; those are over-represented in the sample as a whole.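 Activity criterion: percent growth below 10, measured after cells in 96-well plates were exposed to a single compound concentration for 48 hours.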 Active and inactive are the calls of the source.

What follows are molecules tested on SNB-19 CNS (assay: NCI-60 one-dose screen, 48 h (100 = growth as untreated, 0 = no growth, -100 = all killed)). Conditions: 10 µM unless noted.

Row | SMILES | growth
1 | COc1ccc(Sc2ccc3[nH]c(=O)nc(N)c3c2)cc1 | 94.1% (inactive)
2 | CCN1C(=O)C2(Nc3ccccc3S2)c2cc(C)ccc21 (centres undefined) | 107% (inactive)
3 | CCOC(=O)c1cn2c3c(cc(F)cc3c1=O)C(CC)c1ccccc1C2 (centres undefined) | 103% (inactive)
4 | Cc1nn(CC(=O)O)c2c1C(=O)CC(C)(C)C2 | 103% (inactive)
5 | O=C1/C(=C/c2ccc(Oc3ccccc3)cc2)N=C(c2ccccc2)N1CCc1cccs1 | 89% (inactive)
6 | COc1cccc(C2C3=C(COC3=O)N(CCO)c3cc4c(cc32)OCO4)c1 (centres undefined) | 25.6% (inactive)
7 | COc1ccc2c(c1)c(=O)oc1c(C)c(OCC(C)=O)ccc12 | 101% (inactive)
8 | CC1=C(C/C=C(\C)CCC[C@H](C)CCC[C@H](C)CCCC(C)C)C(=O)c2ccccc2C1=O | 101% (inactive)
9 | O=S(=O)(OCCO)c1ccccc1 | 102% (inactive)
10 | COc1ccc(-c2nc3sccn3c2/C=C/C(=O)c2cc(OC)c(OC)c(OC)c2)cc1OC | 28.5% (inactive)
11 | Cc1nc(NN)c([N+](=O)[O-])c(NN)n1 | 109% (inactive)
12 | COc1cc(/C=C2\C(=O)N(c3c(Cl)cccc3Cl)c3ccccc32)cc(OC)c1O | 52.4% (inactive)
13 | COc1cc(C2C3=C(COC3=O)N(CCO)c3cc4c(cc32)OCO4)cc(OC)c1O (centres undefined) | 41.5% (inactive)
14 | COc1ccccc1CNCCCCCCCCCCCCN1C(=O)c2ccc3c4c(ccc(c24)C1=O)C(=O)N(CCCCCCCCCCCCNCc1ccccc1OC)C3=O | 58.1% (inactive)
15 | CCCCCCCCCCCCCCCC[N+]1(C)CCOCC1 | -29.1% (active)
16 | Cn1cc(C(=O)NCCC(=N)N)cc1NC(=O)CN=C(N)N | 101% (inactive)
17 | Nc1cccc2c(=S)c3ccccc3[nH]c12 | 89.8% (inactive)
18 | CCN1CCN(c2nc3ccccc3c3c(=O)c4cc(F)ccc4sc23)CC1 | 80.9% (inactive)
19 | Cc1ccc(N(CSc2ccc(Cl)cc2)CSc2ccc(Cl)cc2)cc1 | 78.6% (inactive)

Row | SMILES | growth
20 | O=C1C(Cl)=C(NCCCN2CCOCC2)C(=O)c2ccccc21 | 91.5% (inactive)
21 | O=[N+]([O-])c1ccc(O)c2ncccc12 | 37.9% (inactive)
22 | O=C(Nc1ccccc1)Oc1cccc2cccnc12 | 99.3% (inactive)
23 | Cc1ccc(C)c2c1sc1nc3nc4sc5ccccc5n4c(=N)c3c(=O)n12 | 89.4% (inactive)
24 | O=C(c1ccccc1)C(Br)C(Br)c1cccc([N+](=O)[O-])c1 (centres undefined) | 82.4% (inactive)
25 | COc1cc(/C=C2\C(=O)Nc3ccccc32)cc(OC)c1O | 83.7% (inactive)
26 | O=c1ccc2ccccc2o1 | 112% (inactive)
27 | Cc1nc(-c2ccccc2)cc2c(O)c(C(=O)N/N=C/Cc3ccccc3)[nH]c(=O)c12 | 110% (inactive)
28 | CN1CCc2cccc3c2C1Cc1ccc(O)c(O)c1-3 (centres undefined) | 111% (inactive)
29 | COc1cccc(C2C3=C(COC3=O)N(CCO)c3cc4c(cc32)CCC4)c1 (centres undefined) | 11.3% (inactive)
30 | COc1cc(CNCCCN2C(=O)c3ccc4c5c(ccc(c35)C2=O)C(=O)N(CCCNCc2cc(OC)c(OC)c(OC)c2)C4=O)cc(OC)c1OC | -92.3% (active)
31 | O=C1C=CC(=O)N1CCCCCCCCCCN1C(=O)C=CC1=O | 108% (inactive)
32 | CCCCC/C=C\C/C=C/CCCCCCCCNC(=O)Nc1ccc([N+](=O)[O-])cc1 | 89.6% (inactive)
33 | Clc1ccc(C2=NN(c3ccccc3)[C@H](c3cn(-c4ccccc4)nc3-c3ccccc3)C2)cc1 | 103% (inactive)
34 | OB(O)c1ccccc1 | 114% (inactive)
35 | COc1cccc2c(=O)c3c(sc12)c(NCCN(C)C)nc1ccccc13 | 36.6% (inactive)
36 | O=C(N/N=C/c1ccc(F)cc1)c1[nH]c2ccc(I)cc2c1-c1ccccc1 | 12% (inactive)
37 | COc1ccc(-c2nc3sc(C)cn3c2/C=C/C(=O)c2cc(OC)c(OC)c(OC)c2)cc1 | 75.6% (inactive)

The molecules below were run on U251 CNS in the same assay as above. Conditions: 10 µM unless noted.

Row | SMILES | growth
38 | COc1ccc(Sc2ccc3[nH]c(=O)nc(N)c3c2)cc1 | 94.3% (inactive)
39 | CCN1C(=O)C2(Nc3ccccc3S2)c2cc(C)ccc21 (centres undefined) | 97.5% (inactive)
40 | CCOC(=O)c1cn2c3c(cc(F)cc3c1=O)C(CC)c1ccccc1C2 (centres undefined) | 83.8% (inactive)
41 | Cc1nn(CC(=O)O)c2c1C(=O)CC(C)(C)C2 | 119% (inactive)
42 | O=C1/C(=C/c2ccc(Oc3ccccc3)cc2)N=C(c2ccccc2)N1CCc1cccs1 | 93.9% (inactive)
43 | COc1cccc(C2C3=C(COC3=O)N(CCO)c3cc4c(cc32)OCO4)c1 (centres undefined) | 18.2% (inactive)
44 | COc1ccc2c(c1)c(=O)oc1c(C)c(OCC(C)=O)ccc12 | 90% (inactive)
45 | CC1=C(C/C=C(\C)CCC[C@H](C)CCC[C@H](C)CCCC(C)C)C(=O)c2ccccc2C1=O | 98.5% (inactive)
46 | O=S(=O)(OCCO)c1ccccc1 | 106% (inactive)
47 | COc1ccc(-c2nc3sccn3c2/C=C/C(=O)c2cc(OC)c(OC)c(OC)c2)cc1OC | 10% (inactive)
48 | Cc1nc(NN)c([N+](=O)[O-])c(NN)n1 | 102% (inactive)
49 | COc1cc(/C=C2\C(=O)N(c3c(Cl)cccc3Cl)c3ccccc32)cc(OC)c1O | 22.4% (inactive)
50 | COc1cc(C2C3=C(COC3=O)N(CCO)c3cc4c(cc32)OCO4)cc(OC)c1O (centres undefined) | 21.4% (inactive)
51 | COc1ccccc1CNCCCCCCCCCCCCN1C(=O)c2ccc3c4c(ccc(c24)C1=O)C(=O)N(CCCCCCCCCCCCNCc1ccccc1OC)C3=O | -28.6% (active)
52 | CCCCCCCCCCCCCCCC[N+]1(C)CCOCC1 | -84.8% (active)
53 | Cn1cc(C(=O)NCCC(=N)N)cc1NC(=O)CN=C(N)N | 98% (inactive)
54 | Nc1cccc2c(=S)c3ccccc3[nH]c12 | 104% (inactive)
55 | CCN1CCN(c2nc3ccccc3c3c(=O)c4cc(F)ccc4sc23)CC1 | 46.5% (inactive)
56 | Cc1ccc(N(CSc2ccc(Cl)cc2)CSc2ccc(Cl)cc2)cc1 | 47.8% (inactive)

Row | SMILES | growth
57 | O=C1C(Cl)=C(NCCCN2CCOCC2)C(=O)c2ccccc21 | 98.3% (inactive)
58 | O=[N+]([O-])c1ccc(O)c2ncccc12 | 34.2% (inactive)
59 | O=C(Nc1ccccc1)Oc1cccc2cccnc12 | 70.5% (inactive)
60 | Cc1ccc(C)c2c1sc1nc3nc4sc5ccccc5n4c(=N)c3c(=O)n12 | 107% (inactive)
61 | O=C(c1ccccc1)C(Br)C(Br)c1cccc([N+](=O)[O-])c1 (centres undefined) | 17.7% (inactive)
62 | COc1cc(/C=C2\C(=O)Nc3ccccc32)cc(OC)c1O | 47% (inactive)
63 | O=c1ccc2ccccc2o1 | 104% (inactive)
64 | Cc1nc(-c2ccccc2)cc2c(O)c(C(=O)N/N=C/Cc3ccccc3)[nH]c(=O)c12 | 98.8% (inactive)
65 | CN1CCc2cccc3c2C1Cc1ccc(O)c(O)c1-3 (centres undefined) | 99.9% (inactive)
66 | COc1cccc(C2C3=C(COC3=O)N(CCO)c3cc4c(cc32)CCC4)c1 (centres undefined) | 2.42% (active)
67 | COc1cc(CNCCCN2C(=O)c3ccc4c5c(ccc(c35)C2=O)C(=O)N(CCCNCc2cc(OC)c(OC)c(OC)c2)C4=O)cc(OC)c1OC | -74.5% (active)
68 | O=C1C=CC(=O)N1CCCCCCCCCCN1C(=O)C=CC1=O | 76.9% (inactive)
69 | CCCCC/C=C\C/C=C/CCCCCCCCNC(=O)Nc1ccc([N+](=O)[O-])cc1 | 51.3% (inactive)
70 | Clc1ccc(C2=NN(c3ccccc3)[C@H](c3cn(-c4ccccc4)nc3-c3ccccc3)C2)cc1 | 93.1% (inactive)
71 | OB(O)c1ccccc1 | 101% (inactive)
72 | COc1cccc2c(=O)c3c(sc12)c(NCCN(C)C)nc1ccccc13 | -28.1% (active)
73 | O=C(N/N=C/c1ccc(F)cc1)c1[nH]c2ccc(I)cc2c1-c1ccccc1 | 20.4% (inactive)
74 | COc1ccc(-c2nc3sc(C)cn3c2/C=C/C(=O)c2cc(OC)c(OC)c(OC)c2)cc1 | 47.1% (inactive)
